# TEAD-YAP block = TEAD-YAP interaction inhibition. HEK-TIYL cells, TEAD-Gal4/YAP UAS-luciferase luminescence. inhibition, % at 9.12 µM. actives 1.4% (n = 640,000); in the data active = inhibition above about 32%;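 also: 0% = median of test compound wells and 100% = reference inhibitor wells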
# FBW7 act = human FBW7 E3 ligase activation, primary screen. Q969H0. normalized activity (activation), % at 26.1 µM. actives 0.13% (n = 650,000). AlphaScreen FBW7–phospho-cyclin E peptide binding, activator screen; in the data active = normalized activity above about 1.9%;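 also: purified mutant Fbw7 with reduced substrate affinity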
# GPR151 activ = human GPR151 activation. Q8TDV0. PathHunter beta-arrestin GPR151 cells, luminescence. activation, % at 11.2 µM. actives 1% (n = 650,000). AID 1508602; in the data active = activation above about 4.9%;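 also: 0% = median of compound wells and 100% = cells with positive control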
# Target sequence (Q8TDV0 whole entry, looked up): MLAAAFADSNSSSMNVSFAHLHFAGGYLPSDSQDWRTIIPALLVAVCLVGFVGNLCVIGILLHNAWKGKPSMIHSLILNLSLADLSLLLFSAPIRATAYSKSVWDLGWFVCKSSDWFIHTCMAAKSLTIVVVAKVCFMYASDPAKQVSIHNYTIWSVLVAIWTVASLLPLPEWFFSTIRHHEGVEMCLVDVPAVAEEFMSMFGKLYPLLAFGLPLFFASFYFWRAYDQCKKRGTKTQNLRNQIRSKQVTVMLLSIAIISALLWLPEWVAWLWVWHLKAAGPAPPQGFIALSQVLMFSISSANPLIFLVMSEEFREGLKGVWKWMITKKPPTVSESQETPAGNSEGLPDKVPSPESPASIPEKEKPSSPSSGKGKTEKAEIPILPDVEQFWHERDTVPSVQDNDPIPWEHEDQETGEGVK
# MITF primary = blocks human microphthalmia-associated transcription factor; O75030; AlphaScreen MITF homodimerization, bead proximity signal; inhibition, % at 2.6 µM; actives 0.91% (n = 650,000); in the data active = inhibition above about 50%;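 also: 0% = vehicle wells with protein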
# GPR151 confirm = confirmation of human GPR151 activators. 6,700 tested, under 10 active. activation, % at 11.2 µM. GPR151 PathHunter beta-arrestin cells, luminescence, 90 min; % of EA-reagent control over plate median. shares compounds with GPR151 activ;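 active = mean percent activation across replicates above the confirmation screen cutoff of 4.91%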
# GPR119 ag = activates human GPR119 in a GPR151 counter-screen. shares compounds with GPR151 activ. GPR119 PathHunter beta-arrestin cells, luminescence, 90 min; 0 = compound-well median, 100 = enzyme-acceptor control. activation, % at 11.2 µM. actives 0.3% (n = 6,700). AID 1508611;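 active = mean percent activation in the counterscreen above 29.09%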;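 also: counterscreen on off-target GPR119 to flag nonselective hits from the GPR151 activator screen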
# The depositor's hits bear a star; / = not tested or not shown; ! = a repeat was not active. Only some compounds are listed: those with a hit (about 3.4% of all), similar ones and a draw of the others.
SMILES,TEAD-YAP block,FBW7 act,GPR151 activ,MITF primary,GPR151 confirm,GPR119 ag
CC(=O)n1ccc2ccc(C(=O)CN3CCN(c4ccc(F)cc4)CC3)cc21,0,0,0,6,/,/
CN1CCC(=C2c3ccccc3C=Cc3ccccc32)CC1,-11,0,5.3*!,-15,0,-6
Cc1ccc(N(CC(O)Cn2nc(C)cc2C)S(=O)(=O)c2ccc([N+](=O)[O-])cc2)cc1 (stereo unspecified),-10,0,4.9*,1,1,2
N#Cc1c(C(F)(F)F)cc(-c2cccs2)nc1SC1CC(=O)N(c2ccccc2)C1=O (stereo unspecified),0,1,5.1*,-3,0,7
COc1ccccc1/C=C/CN1CCN(Cc2cccs2)C(CCO)C1 (stereo unspecified),3,0,6.9*,8,-1,-10
Cc1cnc(-c2ccc(C(N)=O)cc2)nc1NCCN1CCOCC1,6,0,5.5*,-1,-1,4
O=C1c2c(O)cc(O)cc2OC(c2ccc(O)c(O)c2)C1O (stereo unspecified),-1,0,2,14,/,/
Fc1cccc(F)c1Nc1ccc(Br)cn1,0,0,-1,11,/,/
CC1(C)CC(=O)C(/C=N/c2cccc(N)n2)=C(O)C1,-4,0,0,11,/,/
CCCNC(=O)c1ccc2nc(-c3ccc(OC)cc3)sc2c1,-19,0,11*,5,-1,-5
CCOC(=O)c1ccc(NC(=O)CCC(=O)OCC(=O)c2ccc([N+](=O)[O-])cc2)cc1,3,0,7.4*,0,0,8
Cc1nonc1CC(=O)N1CCCC(CCC(=O)N(C)CCc2ccccn2)C1 (stereo unspecified),12,0,7.7*,10,0,-3
CCOc1cccc(-c2cc(C(=O)N/N=C(\C)c3cccs3)[nH]n2)c1,-10,0,1,14,/,/
O=C(CSc1cccc[n+]1[O-])Nc1ccc(S(=O)(=O)N2CCCC2)cc1,3,0,6.4*,-10,0,-2
Cc1cccc(-c2nc(N3CCCCCC3)c3ccccc3n2)c1,12,0,0,7,/,/
COc1ccccc1C(=O)Nc1cccc(N2CCC(NCc3ccsc3)CC2)c1,-12,0,-1,-10,/,/
O=C1CCCN1CCCNc1nc(Nc2ccc(C(F)(F)F)cc2)nc2c1ncn2-c1ccccc1,13,0,1,7,/,/
Cc1nc(OC(C)C)cc(N2CCN(S(=O)(=O)Cc3ccccc3)CC2)n1,4,0,5,-5,/,/
CCN1CCN(Cc2nc(N)nc(Nc3ccccc3)n2)CC1,8,0,6.1*,5,0,13
Cn1c(SCC(N)=O)nnc1-c1ccc2c(c1)OCO2,8,0,9.6*,-2,1,9
CCOC(=O)C1CCN(C(=O)/C(=C/c2cccc([N+](=O)[O-])c2)c2ccccc2)CC1,-1,0,8.7*,12,0,-13
CN1CCN(C(c2ccccc2)c2ccc(Cl)cc2)CC1 (stereo unspecified),-4,0,6.4*!,11,0,-5
Cc1[nH]c2ccc(CNC(=O)Nc3ccc(F)cc3F)cc2c1C,6,0,5.9*,6,-1,-6
O=C1NC(=S)N/C1=C/c1ccccc1F,-9,0,0,-7,/,/
Cc1csc(NC(=O)/C=C/c2cccc(Cl)c2)n1,-35,0,5.0*,4,0,-12
SMILES,TEAD-YAP block,FBW7 act,GPR151 activ,MITF primary,GPR151 confirm,GPR119 ag
CCS(=O)(=O)Nc1cccc(N2CCC(NCc3cccc(OC)c3)CC2)c1,2,0,-1,10,/,/
Nc1ccc2nc(-c3ccccc3Br)sc2c1,25,0,-4,-1,/,/
Cn1c(C(=O)N2CCC(C(N)=O)CC2)cc2c(=O)n3ccccc3nc21,-6,0,1,8,/,/
CCN1C(=O)N(CC)C2C1NC(=O)N2CC (stereo unspecified),0,0,-1,-16,/,/
COc1ccc(-c2noc(CN(C)CCOc3ccccc3)n2)c(OC)c1OC,-11,0,0,3,/,/
CCN1CCCC1CNC(=O)NC1CC(=O)N(c2ccc(C)c(C)c2)C1 (stereo unspecified),-13,-1,7.0*,4,0,3
Oc1ccc(Br)cc1C1CC(c2cccc(Br)c2)=NC(c2ccc(Cl)cc2Cl)N1 (stereo unspecified),10,0,-3,6,/,/
CCCN1C(=O)C(O)(CC(=O)c2ccccc2O)c2ccccc21 (stereo unspecified),6,0,11*,0,0,0
CCOc1ccc(CN2CCC(C(=O)N3CCCC3)CC2)cc1,1,0,1,40,/,/
O=C(Nc1cc(C(F)(F)F)cc(C(F)(F)F)c1)C1CC1,4,0,10*,12,-1,-22
c1cc(-c2noc(C3CCNCC3)n2)ccn1,3,0,3,3,/,/
O=C(Cn1c(-c2cccnc2)nc2ccccc21)N1CCCCCC1,10,0,5.6*,-4,0,2
Cc1c(Cl)cccc1NC(=O)C(=O)NCC(O)c1ccccc1 (stereo unspecified),-6,0,7.3*,-2,0,10
Cc1ccc(N(CC(=O)O)C2SC(=O)NC2=O)cc1 (stereo unspecified),2,0,5.7*,13,2,1
CCOc1ccc2c(-c3cc4ccccc4oc3=O)cc(=O)oc2c1,-1,0,2,1,/,/
CCC(C)(C)n1nnnc1C(c1ccccn1)N1CCN2CCCC2C1 (stereo unspecified),4,1,0,7,/,/
O=C(CCN1CCN(C2c3ccccc3-c3ccccc32)CC1)Nc1ccccc1F,-4,0,5.1*,6,1,10
CCOc1ccccc1-n1c(=S)sc2c(=O)n(-c3ccccc3C)c(SCC(=O)N(CC)CC)nc21,10,0,0,11,/,/
Cc1ccc(OCC(=O)CC(=O)c2ccc(C)cc2)cc1,13,0,2,7,/,/
COCC(C)NC(=O)c1ccc(OC2CCN(Cc3ccccn3)CC2)cc1 (stereo unspecified),2,0,5.8*,-3,0,-7
COc1ccc(C(=O)N/N=C(\C)c2ccc(OC)c(Br)c2)cc1,-22,0,6.3*,1,-1,0
CS(=O)(=O)NCC1CCC(C(=O)NC2CCN(Cc3ccccc3)CC2)CC1 (stereo unspecified),3,0,5.6*,8,1,11
O=C(CCN1N=C(c2ccccc2)CCC1=O)NCc1ccc2c(c1)OCO2,8,0,7.2*,-1,0,-5
CCCC1=C(C(=O)OCC)C(c2ccccc2[N+](=O)[O-])n2ncnc2N1 (stereo unspecified),4,0,0,-5,/,/
COc1ccc(-c2noc(N3CCCC(C(=O)NCCN(C)C)C3)n2)cc1 (stereo unspecified),-11,0,-1,4,/,/
COc1cc(NS(=O)(=O)c2ccc(NC(=O)c3ccc(C(C)=O)cc3)cc2)ncn1,-7,0,5.7*,13,0,-13
